# Where a name gives a salt, the structure may show the parent alone. ± gives the standard deviation of the averaged measurements.
# Experiments:
# [1] = test system: Saccharomyces cerevisiae BY4741 SeMeCo community; experiment: mean cell size (pixel area) (pixels); higher = larger cells; conditions: 10 µM; 24 h; SM minimal medium
# Procedure, shortened: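 In this assay, mean cell pixel area per well was obtained from automated confocal images of paraformaldehyde-fixed yeast analysed in Harmony. The cells were a Saccharomyces cerevisiae BY4741 community with four plasmids, each complementing one auxotrophy and carrying a fluorescent marker, grown for 24 h in SM medium with drug at a final 10 µM in 384-well plates. Values are averaged across 3 replicates. Same SeMeCo high-content imaging drug screen: Selleck FDA-approved drugs at 10 µM, 24 h in SM medium, 384-well plates, 3 replicates.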
# [2] = test system: Saccharomyces cerevisiae BY4741 SeMeCo community; experiment: z-score of prototroph abundance vs DMSO median; higher = larger share of this subpopulation than in DMSO controls; conditions: 10 µM; 24 h; SM minimal medium; subpopulation (auxotrophy): Prototroph
# Procedure, shortened: (§1)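 Automated confocal microscopy of paraformaldehyde-fixed cells was used to follow a Saccharomyces cerevisiae BY4741 community carrying four plasmids, each restoring one auxotrophy and encoding a distinct fluorescent protein. The community was pre-grown overnight to OD600 1.0, diluted to 0.3, and added at 70 µl to 384-well plates acoustically predosed with library drugs (10 µM final) for 24 h of growth in minimal SM medium. Single-auxotroph fluorescent strains set thresholds and autofluorescence correction, and each subpopulation's abundance was scored as a z-score against the vehicle-well median.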
# [3] = test system: Saccharomyces cerevisiae BY4741 SeMeCo community; experiment: z-score of subpopulation abundance vs DMSO median, subpopulation auxotrophic for M; higher = larger share of this subpopulation than in DMSO controls; conditions: 10 µM; 24 h; SM minimal medium; subpopulation (auxotrophy): M
# Procedure, shortened: as §1
# [4] = test system: Saccharomyces cerevisiae BY4741 SeMeCo community; experiment: z-score of subpopulation abundance vs DMSO median, subpopulation auxotrophic for L; higher = larger share of this subpopulation than in DMSO controls; conditions: 10 µM; 24 h; SM minimal medium; subpopulation (auxotrophy): L
# Procedure, shortened: as §1
# [5] = test system: Saccharomyces cerevisiae BY4741 SeMeCo community; experiment: z-score of subpopulation abundance vs DMSO median, subpopulation auxotrophic for H; higher = larger share of this subpopulation than in DMSO controls; conditions: 10 µM; 24 h; SM minimal medium; subpopulation (auxotrophy): H
# Procedure, shortened: as §1
# [6] = test system: Saccharomyces cerevisiae BY4741 SeMeCo community; experiment: z-score of subpopulation abundance vs DMSO median, subpopulation auxotrophic for LU; higher = larger share of this subpopulation than in DMSO controls; conditions: 10 µM; 24 h; SM minimal medium; subpopulation (auxotrophy): LU
# Procedure, shortened: as §1
# [7] = test system: Saccharomyces cerevisiae BY4741 SeMeCo community; experiment: z-score of subpopulation abundance vs DMSO median, subpopulation auxotrophic for HM; higher = larger share of this subpopulation than in DMSO controls; conditions: 10 µM; 24 h; SM minimal medium; subpopulation (auxotrophy): HM
# Procedure, shortened: as §1
# [8] = test system: Saccharomyces cerevisiae BY4741 SeMeCo community; experiment: z-score of subpopulation abundance vs DMSO median, subpopulation auxotrophic for HU; higher = larger share of this subpopulation than in DMSO controls; conditions: 10 µM; 24 h; SM minimal medium; subpopulation (auxotrophy): HU
# Procedure, shortened: as §1
# [9] = test system: Saccharomyces cerevisiae BY4741 SeMeCo community; experiment: z-score of subpopulation abundance vs DMSO median, subpopulation auxotrophic for UM; higher = larger share of this subpopulation than in DMSO controls; conditions: 10 µM; 24 h; SM minimal medium; subpopulation (auxotrophy): UM
# Procedure, shortened: as §1
# [10] = test system: Saccharomyces cerevisiae BY4741 SeMeCo community; experiment: z-score of subpopulation abundance vs DMSO median, subpopulation auxotrophic for HL; higher = larger share of this subpopulation than in DMSO controls; conditions: 10 µM; 24 h; SM minimal medium; subpopulation (auxotrophy): HL
# Procedure, shortened: as §1
# [11] = test system: Saccharomyces cerevisiae BY4741 SeMeCo community; experiment: z-score of subpopulation abundance vs DMSO median, subpopulation auxotrophic for HLU; higher = larger share of this subpopulation than in DMSO controls; conditions: 10 µM; 24 h; SM minimal medium; subpopulation (auxotrophy): HLU
# Procedure, shortened: as §1
# [12] = test system: Saccharomyces cerevisiae BY4741 SeMeCo community; experiment: z-score of subpopulation abundance vs DMSO median, subpopulation auxotrophic for HLM; higher = larger share of this subpopulation than in DMSO controls; conditions: 10 µM; 24 h; SM minimal medium; subpopulation (auxotrophy): HLM
# Procedure, shortened: as §1
# [13] = test system: Saccharomyces cerevisiae BY4741 SeMeCo community; experiment: z-score of subpopulation abundance vs DMSO median, subpopulation auxotrophic for HUM; higher = larger share of this subpopulation than in DMSO controls; conditions: 10 µM; 24 h; SM minimal medium; subpopulation (auxotrophy): HUM
# Procedure, shortened: as §1
# [14] = test system: Saccharomyces cerevisiae BY4741 SeMeCo community; experiment: z-score of subpopulation abundance vs DMSO median, subpopulation auxotrophic for LUM; higher = larger share of this subpopulation than in DMSO controls; conditions: 10 µM; 24 h; SM minimal medium; subpopulation (auxotrophy): LUM
# Procedure, shortened: as §1
# [15] = test system: Saccharomyces cerevisiae BY4741 SeMeCo community; experiment: z-score of subpopulation abundance vs DMSO median, subpopulation auxotrophic for HLUM; higher = larger share of this subpopulation than in DMSO controls; conditions: 10 µM; 24 h; SM minimal medium; subpopulation (auxotrophy): HLUM
# Procedure, shortened: as §1
# [16] = test system: Saccharomyces cerevisiae BY4741 SeMeCo community; experiment: z-score of subpopulation abundance vs DMSO median, subpopulation auxotrophic for U; higher = larger share of this subpopulation than in DMSO controls; conditions: 10 µM; 24 h; SM minimal medium; subpopulation (auxotrophy): U
# Procedure, shortened: as §1
# [17] = test system: Saccharomyces cerevisiae BY4741 SeMeCo community; experiment: z-score of subpopulation abundance vs DMSO median, subpopulation auxotrophic for LM; higher = larger share of this subpopulation than in DMSO controls; conditions: 10 µM; 24 h; SM minimal medium; subpopulation (auxotrophy): LM
# Procedure, shortened: as §1
SMILES,mean cell size [1],z-score of prototroph abundance [2],z-score of subpopulation abundance [3],z-score of subpopulation abundance [4],z-score of subpopulation abundance [5],z-score of subpopulation abundance [6],z-score of subpopulation abundance [7],z-score of subpopulation abundance [8],z-score of subpopulation abundance [9],z-score of subpopulation abundance [10],z-score of subpopulation abundance [11],z-score of subpopulation abundance [12],z-score of subpopulation abundance [13],z-score of subpopulation abundance [14],z-score of subpopulation abundance [15],z-score of subpopulation abundance [16],z-score of subpopulation abundance [17]
COc1cc([C@@H]2c3cc4c(cc3[C@@H](O[C@@H]3O[C@@H]5CO[C@@H](c6cccs6)O[C@H]5[C@H](O)[C@H]3O)[C@H]3COC(=O)[C@H]23)OCO4)cc(OC)c1O [Teniposide],12.5 ± 0.04,-1.62,1.05,1.6,0.91,0.76,0.99,1.34,0.67,1.18,2.62,1,1.08,1.42,0.55,–,–
CCN(CC)CCOCCOC(=O)C1(c2ccccc2)CCCC1 [Pentoxyverine Citrate],12.5 ± 0.13,0.37,-0.67,-0.03,-0.71,0.06,-0.96,–,-0.39,-0.72,-0.39,-0.05,-1.14,-0.26,-0.26,0.17,–
CO/N=C(/C(=O)N[C@@H]1C(=O)N2C(C(=O)OCOC(=O)C(C)(C)C)=C(C)CS[C@H]12)c1csc(N)n1 [Cefetamet pivoxil hydrochloride],12.46 ± 0.1,–,0.7,0.83,1.26,0.94,1.3,–,0.64,1.33,1.65,1.15,0.8,–,–,0.3,–
CCCCCC(=O)O[C@]1(C(C)=O)CC[C@H]2[C@@H]3CCC4=CC(=O)CC[C@]4(C)[C@H]3CC[C@@]21C [Hydroxyprogesterone caproate],12.47 ± 0.039,-1.13,0.22,1.21,–,0.72,–,1.19,0.42,–,0.62,0.65,1.38,1.15,0.74,–,–
CC(=O)OCC1=C(C(=O)O)N2C(=O)[C@@H](NC(=O)CSc3ccncc3)[C@H]2SC1 [Cephapirin Benzathine],–,–,-0.98,-0.54,1.45,0.44,0.66,1.01,-0.24,0.48,0.25,0.47,0.27,-0.22,-0.55,1.05,0.09
O=C(C1CCCCC1)N1CC(=O)N2CCc3ccccc3C2C1 (stereo not drawn) [Praziquantel],12.39 ± 0.1,–,0.19,0.31,-0.1,0.75,-0.5,-0.36,0.1,-0.41,0.47,-1.06,-0.37,0.43,–,0.5,–
COc1cc(Cc2cnc(N)nc2N)cc(OC)c1OC [Trimethoprim],–,0.19,0.01,0.44,–,0.14,-0.06,0,0.07,-0.46,0.25,-0.6,-0.12,0.27,-0.22,0.2,-0.07
Nc1nc2[nH]cc(CCc3ccc(C(=O)N[C@@H](CCC(=O)O)C(=O)O)cc3)c2c(=O)[nH]1 [Pemetrexed Disodium Hydrate],14.5 ± 0.077,3.18,-9.02,3.26,3.82,1.43,–,1.99,-7.6,–,11.4,1.25,-4.9,-3.47,3.48,-1.03,–
NC(=O)N1c2ccccc2CC(=O)c2ccccc21 [Oxcarbazepine],12.4 ± 0.25,0.37,-0.31,-0.68,–,-0.37,0,0.16,0.07,-0.1,-0.11,-1.13,0.19,–,–,–,–
C[C@@H](O)[C@H]1C(=O)N2C(C(=O)[O-])=C(SC3Cn4cnc[n+]4C3)[C@H](C)[C@H]12 (stereo partly drawn) [Biapenem],–,0.75,1.3,-0.66,-0.04,-1.32,0.51,-0.36,-0.17,-0.48,-1.25,-0.52,-0.24,-0.49,-0.81,-0.12,-0.22
Clc1ccccc1C(c1ccccc1)(c1ccccc1)n1ccnc1 [Clotrimazole],–,-9.07,4.9,-2.83,6.9,-0.93,6.05,6.35,–,3.58,3.78,15.2,7.76,5.41,–,-0.04,1.9
CO/N=C(\C(=O)N[C@@H]1C(=O)N2C(C(=O)O)=C(Cn3ccc(=N)n3CCO)CS[C@H]12)c1csc(N)n1 [Cefoselis Sulfate],–,0.34,1.45,-1.67,-1.31,-0.98,-0.32,–,0.03,-1.68,-0.33,-1.24,0.02,-0.44,-0.64,0.03,-0.08
O=C1c2cccc3c2[C@H](CCC3)CN1[C@@H]1CN2CCC1CC2 [Palonosetron],–,-0.11,-0.21,-0.81,-0.77,-0.39,–,-0.06,0.49,-0.45,-0.63,-0.49,0.12,0.34,-0.4,-0.35,-0.55
"C[C@H](Nc1ncnc2nc[nH]c12)c1cc2cccc(Cl)c2c(=O)n1-c1ccccc1 [Duvelisib (IPI-145, INK1197)]",–,-0.55,-0.39,1.3,0.93,1.28,-0.47,-0.03,-0.3,0.33,0.95,0.18,-0.67,0.56,0.98,–,0.42
C[C@H]1O[C@@H](O[C@H]2[C@@H](O)C[C@H](O[C@H]3[C@@H](O)C[C@H](O[C@H]4CC[C@@]5(C)[C@H](CC[C@@H]6[C@@H]5C[C@@H](O)[C@]5(C)[C@@H](C7=CC(=O)OC7)CC[C@]65O)C4)O[C@@H]3C)O[C@@H]2C)C[C@H](O)[C@@H]1O [Digoxin],–,–,-1.12,-0.7,0.21,-0.6,-0.55,0.8,-0.69,-0.11,-0.03,-0.7,-0.77,-0.61,-0.34,0.17,–
